This passage reports cytotoxicity call results from the antibiotic and cytotoxicity screens of Wong et al. (2023).

The campaign covered roughly 39,000 compounds. About 1,500 (3.8%) were called active. This is one part of a sample in which actives are shown more often than they occur.

The test system of the experiment is HSkMC (human skeletal muscle cells). Put plainly: cytotoxicity call (relative viability < 0.9). The conditions noted are these: 10 µM.
For `C[C@@H]1CCCCO[C@@H](CN(C)Cc2ccc(Cl)c(Cl)c2)[C@@H](C)CN([C@H](C)CO)C(=O)c2cc(N(C)C)ccc2O1`, the cytotoxicity call is “inactive”. Regarding `COc1cccc(S(=O)(=O)Nc2ccc3c(c2)[C@@H]2C[C@H](CC(=O)NCC(F)(F)F)O[C@H](CO)[C@@H]2O3)c1`, the cytotoxicity call is “inactive”. Then `C[C@H](CO)N1C[C@H](C)[C@H](CN(C)Cc2ccc(C(F)(F)F)cc2)Oc2ccc(NC(=O)Nc3ccc(F)cc3)cc2CC1=O`, with “active”; and `C[C@H]1CN([C@@H](C)CO)C(=O)Cc2cc(NC(=O)CCCCCC(=O)Nc3ccccc3N)ccc2O[C@@H]1CN(C)Cc1ccc(Cl)c(Cl)c1`, with “inactive”; and `C[C@H](CO)N1C[C@H](C)[C@H](CN(C)CC2CCCCC2)Oc2ccc(NC(=O)Nc3ccc(C(F)(F)F)cc3)cc2C1=O`, with “active”. As for `Clc1ccc(C(Cn2ccnc2)OCc2c(Cl)cccc2Cl)c(Cl)c1.O=[N+]([O-])O` (stereo not drawn), the cytotoxicity call is “inactive”. `COc1ccccc1-c1cnc2c(c1)C(=O)N([C@@H](C)CO)C[C@H](C)[C@H](CN(C)C(=O)c1cccnc1)O2`: the cytotoxicity call is “inactive”. Then `CO[C@H]1CN(C)C(=O)c2ccc(NC(=O)CC(F)(F)F)cc2OC[C@H](C)N(C(=O)C2CCOCC2)C[C@H]1C`, with “inactive”. As for `C[C@H]1CN([C@@H](C)CO)C(=O)c2cccc(NS(=O)(=O)c3ccc(Cl)cc3)c2O[C@@H]1CN(C)Cc1ccc(C(F)(F)F)cc1`, the cytotoxicity call was “inactive”. For `CN1CCN(C(=O)C[C@H]2C[C@@H]3c4cc(NS(=O)(=O)c5ccc(F)cc5)ccc4O[C@@H]3[C@@H](CO)O2)CC1`, the cytotoxicity call was “inactive”.

In the case of `CC(=O)N1[C@@H](CO)[C@H](c2ccccc2)[C@@H]1CNC(=O)CN1CCOCC1`, the cytotoxicity call was “inactive”. Turning to `C[C@@H]1CCCCO[C@H](CN(C)C(=O)Nc2ccccc2)[C@@H](C)CN([C@H](C)CO)C(=O)c2cc(NC(=O)c3ccncc3)ccc2O1`, the cytotoxicity call is “inactive”.

`CCOC(=O)c1ccc(O)cc1`: the cytotoxicity call is “inactive”.

Take `O=C(C[C@@H]1C[C@@H]2c3cc(NC(=O)c4ccc5c(c4)OCO5)ccc3O[C@@H]2[C@H](CO)O1)NCc1ccc(Oc2ccccc2)cc1`: the cytotoxicity call was “active”.

As for `COc1ccc(NC(=O)Nc2ccc3c(c2)CC(=O)N([C@H](C)CO)C[C@@H](C)[C@H](CN(C)Cc2ccc(Oc4ccccc4)cc2)O3)cc1`, the cytotoxicity call was “inactive”. For the compound `C[C@H]1CN([C@@H](C)CO)C(=O)Cc2cc(NS(=O)(=O)c3cccs3)ccc2O[C@@H]1CN(C)Cc1ccncc1`, the cytotoxicity call was “inactive”. Regarding `C=CCC[C@@H](Cc1ccc(F)cc1)C(=O)O[C@H](CNC(=O)[C@@H](CC=C)CC(=O)N[C@@H](CO)Cc1ccccc1)c1ccccc1`, the cytotoxicity call is “inactive”.

For `O=C(C[C@@H]1CC[C@H]2[C@@H](COC[C@H](O)CN2C(=O)c2cccnc2)O1)NCc1ccc(-c2ccccc2)cc1`, the cytotoxicity call was “inactive”. Turning to `C[C@@H]1CCCCO[C@@H](CN(C)C(=O)NC2CCCCC2)[C@H](C)CN([C@@H](C)CO)C(=O)c2cc(NC(=O)Nc3ccccc3)ccc2O1`, the cytotoxicity call was “inactive”. Regarding `O=C1N(Cc2ccccc2)Cc2ccccc2[C@H]2OC(c3ccc(OCCCO)cc3)=N[C@@]12Cc1ccccc1`, the cytotoxicity call is “inactive”.

`O=C(CCCCCCC(=O)Nc1ccc([C@H]2C[C@H](c3ccccc3)O[C@H](c3ccccc3)O2)cc1)NO`: the cytotoxicity call is “inactive”.

In the case of `C[C@@H]1CN([C@H](C)CO)C(=O)Cc2cc(NS(=O)(=O)c3ccc(F)cc3)ccc2O[C@H]1CN(C)Cc1ccc(Oc2ccccc2)cc1`, the cytotoxicity call is “active”. The same measure for `COc1ccc([Si](C)(C)[C@H]2[C@H](CC(=O)N3Cc4ccccc4C[C@H]3CO)O[C@@]3(C(=O)N(C)c4c(Br)cc(C)cc43)[C@@H]2C)cc1`: “active”; for `COc1cccc(S(=O)(=O)N(C)C[C@H]2Oc3ncc(Br)cc3C(=O)N([C@H](C)CO)C[C@H]2C)c1`: “inactive”; for `CCCCCc1ccccn1`: “inactive”. Take `CC(=O)n1cc([C@@H]2C=C(C(=O)N3CCN(Cc4ccccc4)CC3)O[C@H](OCc3ccc(CO)cc3)C2)c2ccccc21`: the cytotoxicity call was “inactive”.

With `O=C(C[C@H]1C[C@H]2c3cc(NC(=O)NC4CCCC4)ccc3O[C@H]2[C@H](CO)O1)NCCN1CCCCC1`, the cytotoxicity call was “inactive”. Then `COc1cc(C)c(C(=O)Oc2cc(C)c(C(=O)O)c(O)c2)c(O)c1`, with “inactive”; and `COc1ccc(CN(C)C[C@@H]2Oc3ccc(NC(=O)C4CC4)cc3CC(=O)N([C@H](C)CO)C[C@@H]2C)cc1`, with “inactive”; and `C[C@H]1[C@H]([Si](C)(C)F)[C@@H](CC(=O)N2Cc3ccccc3C[C@H]2CO)O[C@]12C(=O)N(c1ccccc1)c1ccccc12`, with “inactive”. The same measure for `C[C@@H]1CCCCO[C@@H](CN(C)S(=O)(=O)c2ccc(F)cc2)[C@@H](C)CN([C@@H](C)CO)C(=O)c2cc(NC(=O)Nc3ccc(F)cc3)ccc2O1`: “inactive”; for `O=C(C[C@H]1C[C@H]2c3cc(NC(=O)Nc4ccccc4F)ccc3O[C@H]2[C@H](CO)O1)NCc1ccc(Oc2ccccc2)cc1`: “inactive”; for `C=CCC[C@H](Cc1ccc(F)cc1)C(=O)O[C@@H](CNC(=O)[C@@H](CC=C)CC(=O)N(CCO)Cc1ccccc1)c1ccccc1`: “active”. Take `C[C@H](CO)N1C[C@H](C)[C@@H](CN(C)C(=O)Nc2cccc3ccccc23)Oc2c(NC(=O)Nc3ccc(F)cc3)cccc2C1=O`: the cytotoxicity call was “inactive”.

With `O=C(N[C@H](c1ccc2ccccc2n1)c1cccs1)C1CCN(Cc2cccc(C(F)(F)F)c2)CC1`, the cytotoxicity call was “inactive”. On to `C[C@@H]1CN([C@@H](C)CO)C(=O)c2cc(NC(=O)Nc3ccccc3)ccc2O[C@@H]1CN(C)Cc1ccc(C(F)(F)F)cc1`, for which the cytotoxicity call is “inactive”.

For `C[C@@H]1CN([C@@H](C)CO)C(=O)c2cc(NC(=O)CCC(F)(F)F)ccc2O[C@@H](C)CCCCO[C@H]1CN(C)C(=O)C1CCCCC1`, the cytotoxicity call is “inactive”. The same measure for `Cc1noc(C)c1S(=O)(=O)N(C)C[C@@H]1Oc2ccc(NC(=O)Cn3cnnn3)cc2C(=O)N([C@@H](C)CO)C[C@@H]1C`: “inactive”.
